# Source: PubChem BioAssay (University of Kansas High Throughput Screening Laboratory)
# mHTT-CaM PPI inh – mutant huntingtin-calmodulin interaction inhibitors – biochemical, AlphaScreen, primary screen | hit rate 3.6% among 190,000 | inhibition, % at 15 µM | AlphaScreen His-mHTT/GST-CaM binding, luminescence;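 note: 0% = both proteins with DMSO and 100% = one protein alone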
# Pf apPOL block – Pf-apPOL inhibitors, biochemical, fluorescence. Recombinant Pf-apPOL, molecular beacon fluorescence, 1.5 h. hit rate 0.25% among 210,000. inhibition, % at 10 µM. Plasmodium falciparum apicoplast DNA polymerase (apPOL)
# An asterisk follows results filed as active; · = not tested or not shown. The full list was thinned out, with hits kept by preference. Cut-off read from the data, not from the text of the source: active = inhibition above about 50%; inactive = the rest.
SMILES,mHTT-CaM PPI inh,Pf apPOL block
OCCNCCOc1ccc(Cl)cc1,-5.9,76.9*
O=[N+]([O-])c1ccc2[nH]c3c(c2c1)CCCC3NC1Cc2ccccc2C1 (stereo not given),92.9*,-1.5
COc1ccc(NC(=O)C2CCCN(c3nccc4sc(C)cc34)C2)cc1OC (stereo not given),70.6*,-3.8
CC(=O)Nc1ccc(C(=O)N2CCc3cn(CC(C)C)c4cccc(c34)C2)cc1,72.5*,-1.3
O=C1OC(c2cccc([N+](=O)[O-])c2)=N/C1=C/c1cc2c(cc1Cl)OCO2,22.0,0.1
CN(C)c1ccc(NC(=O)c2cc3ccccc3o2)cc1,59.7*,-4.1
Cc1nc(-c2c(Cl)cc(C(F)(F)F)cc2Cl)sc1C(=O)C=CN(C)C,·,4.1
COCCN1CCC(N2CCCN(C(=O)Nc3cc(C)cc(C)c3)CC2)C1=O (stereo not given),0.9,5.0
O=C(Nc1ccc2c(c1)OCO2)C1CCCN(c2cnn(Cc3ccccc3)c(=O)c2)C1 (stereo not given),69.3*,-1.9
O=C(CCc1ccccc1)NC(c1ccccc1)c1ccccc1,-11.0,-1.7
O=C(Nc1ccc(O)c2c(=O)cc(-c3ccccc3Cl)oc12)c1ccc(Br)cc1,21.0,-4.1
O=C(NCc1ccccn1)c1ncn[nH]1,42.7,0.2
C(=C\c1ccco1)/c1nc2ccccc2[nH]1,48.9,-3.0
Oc1c(Cl)cc(Cl)cc1C=Nc1ccnn1-c1ccccc1,·,-5.0
COc1cccc(C(Nc2ccccn2)c2ccc3ccc(C)nc3c2O)c1OC (stereo not given),69.0*,-30.3
COc1cc(OC)c(N2C(=O)NC3CC2(C)Oc2ccc(Cl)cc23)cc1Cl (stereo not given),28.0,8.0
O=C(Nc1cccc(C(F)(F)F)c1)N1CCC2(CC1)Nc1ccccc1-n1cccc12,97.4*,3.7
N#CC1=C(N)Oc2n[nH]c(-c3ccc(Cl)c(Cl)c3)c2C1c1ccc(O)c(O)c1 (stereo not given),99.0*,0.0
COc1ccc(OC)c(C2CC(=O)Nc3n[nH]c(-c4ccccc4)c32)c1 (stereo not given),93.6*,2.3
COc1ccc(C(CCN2CCCC(C)C2)c2c(OC)cc(OC)c3c(-c4ccccc4)cc(=O)oc23)cc1 (stereo not given),99.8*,-3.3
CS(=O)(=O)NCCSCc1ccc(Cl)c(Cl)c1,3.5,-1.6
CC(C)CC(NC(=O)c1ccco1)C(=O)O (stereo not given),-2.4,61.3*
O=S(=O)(Nc1ccc(Br)cc1)c1cccc(-c2nnc(-c3ccccc3)o2)c1,6.8,-4.6
Cc1ccc2ncc(C#N)c(N3CCC(C(=O)N4CCCC4)CC3)c2c1,-10.5,-3.6
CCC(=O)Nc1ccc(NC(=O)COc2ccc(C)c(C)c2)cc1,-5.4,-9.2
SMILES,mHTT-CaM PPI inh,Pf apPOL block
O=c1cc(-c2ccccc2)oc2c(CN3CCCCC3)c(O)c(CN3CCCCC3)c(O)c12,39.1,2.7
C[C@@H]1CCC(=O)N(CC[C@H](Sc2ccccc2)c2ccccc2)CC1,46.3,-3.4
N#CC1=C(N)Oc2n[nH]c(-c3ccccc3)c2C1c1cccc([N+](=O)[O-])c1 (stereo not given),11.0,-4.4
c1coc(CNc2ccc3c(c2)OCO3)c1,71.4*,1.8
COc1cc(Cl)c(C)cc1-n1ccn(CC(=O)NCc2ccccc2Cl)c(=O)c1=O,39.8,-17.3
COc1ccc(NCc2ccc([N+](=O)[O-])s2)c(OC)c1,66.9*,21.8
Cc1cccc(C(=O)Nc2c3c(nn2-c2ccccc2C)CSC3)c1,58.0*,-5.4
CCC(=O)NC(=O)NC(c1ccccc1)c1ccccc1,-4.9,0.1
COc1ccc(C(CCN2CCCC2)c2c(OC)cc(OC)c3c(-c4ccccc4)cc(=O)oc23)cc1 (stereo not given),98.3*,-11.5
COc1ccccc1/C=C1\SC(N2CCN(C)CC2)=NC1=O,7.0,-5.2
CC(C)(C)C(O)CCNC(=O)C1CC1 (stereo not given),-2.3,-5.9
COc1ccccc1C(=O)N1CCN(c2ccccc2OC)C(=O)C1C (stereo not given),-3.4,2.8
Cc1c(C(=O)N2CCN(c3ccc(F)cc3)CC2)sc2nc(-c3ccccc3)cn12,0.0,-2.1
CC(C)CCNC(=O)C1(C)CCc2ccccc2C(=O)N1CCc1c[nH]c2ccccc12 (stereo not given),97.8*,-4.7
CC(=O)N1CCc2sc(S(=O)(=O)N3CCN(c4ccccc4)CC3)cc2C1,12.1,-3.0
COc1cccc(-c2cc(C3CCN(S(=O)(=O)c4cccc(C)c4)CC3)[nH]n2)c1,8.8,-6.3
O=C(Nc1nc2n(n1)C(c1ccccc1)C=C(c1ccccc1)N2)c1ccco1 (stereo not given),67.0*,-6.6
CCOc1ccc(C(O)C[N+](=O)[O-])cc1OCC (stereo not given),1.0,4.3
COc1ccc(-c2c(O)c3ccc(O)cc3oc2=O)cc1,0.5,0.9
Cc1ccc(C(=O)NCc2ccccc2C)c(C2CCN(C(=O)C(C)C)CC2)n1,0.7,-3.6
